Our source for the composite z-score, composite Z-score and z-score values is PubChem BioAssay.

Activity calls are given as the source filed them.

One assay addresses Albumin (Bos taurus) (UniProt P02769). The assay can be described thus: compounds binding labelled BSA control protein – biochemical, small-molecule microarray, Alexa647 label, 635/667 nm fluorescence, artefact control for SMM control protein annotation, profiling panel (AID 1118).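 Note: score merges 667 nm emission intensity and signal-to-noise per printed compound spot.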 The conditions noted are these: BSA-A647 binding, fluorescence 635 nm, higher = more signal.
The nature of assay [1]: probe aXIP binding to arrayed compounds – biochemical, NeuroSMM set, 635/667 nm fluorescence, primary screen (AID 1119).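 Note: probe is the protein aXip251-270 applied at 1 µg/mL to compound-printed slides; binding of probe to printed compounds measured as 667 nm fluorescence plus signal to noise.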 The note with it: small-molecule microarray, higher = more signal, called active from +8 up or from −8 down.
Assay [2] in a line: probe aNOTCH3 binding on compound microarray – biochemical, small-molecule microarray, 635/667 nm fluorescence, primary screen (AID 1120).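 Note: probe is a biotin-tagged antibody raised against NOTCH3 rather than NOTCH3 protein; score merges spot fluorescence near 667 nm with spot signal to noise.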 The note with it: higher = more signal.
Assay [3] can be described thus: probe aNOTCH2 binding on compound microarray – biochemical, small-molecule microarray, 635/667 nm fluorescence, primary screen (AID 1121).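 Note: score merges feature fluorescence read at 667 nm with its signal to noise.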 The note with it: higher = more signal.
Assay [4] addresses Carbonic anhydrase 2 (Homo sapiens) (UniProt P00918). The assay can be described thus: compounds binding carbonic anhydrase 2 – biochemical, small-molecule microarray, Alexa647-labelled CAII, profiling panel (AID 1122). The conditions noted are these: CAII-A647 binding fluorescence, higher = more signal.
Assay [5] in a line: COS7 lysate on small-molecule microarray, probe aHis, 635 nm (AID 1123).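 Note: z-score combines 667nm fluorescence intensity with signal-to-noise per printed compound spot.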 The note with it: COS7 cell lysate, fluorescence, higher = more signal.
Assay [6] in a line: probe aLAP1 signal on lysate-treated microarray – cell lysate, small-molecule microarray, COS7 lysate, primary screen (AID 1124).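 Note: lysate comes from COS7 cells expressing LAP1 and is applied at 0.3 µg/mL; score merges spot fluorescence near 667 nm with signal-to-noise over triplicate slides.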 The conditions noted are these: probe aLAP1, fluorescence, higher = more signal.
A further assay has as its system Sam68 (KHDRBS1). As to the kind of experiment: compounds binding KHDRBS1 protein – biochemical, small-molecule microarray, 635 nm fluorescence, primary screen (AID 1125).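 Note: score merges 667 nm channel intensity with signal to noise over triplicate slides.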 The conditions noted are these: higher = more signal.
The subject of assay [7] is Chordin-like protein 2 (CHRDL2). As to the kind of experiment: compounds binding chordin-like 2 – biochemical, small-molecule microarray, 635 nm fluorescence, primary screen (AID 1126).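 Note: printed compound slides probed with Chrdl2 protein at 4 µg/mL for 1 h at 4 C; score merges 667 nm emission intensity with signal to noise over three replicate slides.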 The note with it: fluorescence 635 nm, higher = more signal.
Assay [8] addresses Concanavalin-A (Canavalia ensiformis) (UniProt P02866). The assay can be described thus: compounds binding concanavalin A lectin – biochemical, small-molecule microarray, Alexa647 label, 635 nm, artefact control for SMM control protein annotation, primary screen (AID 1127).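 Note: z combines 667 nm emission intensity with signal-to-noise across three replicate slides.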 The note with it: ConA-A647 binding fluorescence, higher = more signal.
Assay [9] can be described thus: compounds binding Alexa647 anti-His antibody – biochemical, small-molecule microarray, 635 nm fluorescence, artefact control for SMM control protein annotation, primary screen (AID 1128).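 Note: score merges feature fluorescence with signal-to-noise for each printed compound spot.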 The note with it: higher = more signal.
In assay [10] the test system is Human papillomavirus type 1a E7 protein (residues 1-88). As to the kind of experiment: HPV1a E7 small-molecule binders, primary screen, biochemical, small-molecule microarray, residues 1-88, 635 nm (AID 1129). The conditions noted are these: small-molecule microarray binding, fluorescence 635 nm; higher = more signal.
The target in assay [11] is Focal adhesion kinase 1 (Homo sapiens) (UniProt Q05397). The assay can be described thus: PTK2 protein binding on printed compound slides – biochemical, small-molecule microarray, 635/667 nm fluorescence, BSA, DTT, primary screen (AID 1130).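 Note: composite of spot emission at 667 nm and signal to noise over triplicate slides.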 The conditions noted are these: 635 nm fluorescence, higher = more signal.
Chain of Focal adhesion kinase 1 (Homo sapiens) (Q05397 whole entry, looked up): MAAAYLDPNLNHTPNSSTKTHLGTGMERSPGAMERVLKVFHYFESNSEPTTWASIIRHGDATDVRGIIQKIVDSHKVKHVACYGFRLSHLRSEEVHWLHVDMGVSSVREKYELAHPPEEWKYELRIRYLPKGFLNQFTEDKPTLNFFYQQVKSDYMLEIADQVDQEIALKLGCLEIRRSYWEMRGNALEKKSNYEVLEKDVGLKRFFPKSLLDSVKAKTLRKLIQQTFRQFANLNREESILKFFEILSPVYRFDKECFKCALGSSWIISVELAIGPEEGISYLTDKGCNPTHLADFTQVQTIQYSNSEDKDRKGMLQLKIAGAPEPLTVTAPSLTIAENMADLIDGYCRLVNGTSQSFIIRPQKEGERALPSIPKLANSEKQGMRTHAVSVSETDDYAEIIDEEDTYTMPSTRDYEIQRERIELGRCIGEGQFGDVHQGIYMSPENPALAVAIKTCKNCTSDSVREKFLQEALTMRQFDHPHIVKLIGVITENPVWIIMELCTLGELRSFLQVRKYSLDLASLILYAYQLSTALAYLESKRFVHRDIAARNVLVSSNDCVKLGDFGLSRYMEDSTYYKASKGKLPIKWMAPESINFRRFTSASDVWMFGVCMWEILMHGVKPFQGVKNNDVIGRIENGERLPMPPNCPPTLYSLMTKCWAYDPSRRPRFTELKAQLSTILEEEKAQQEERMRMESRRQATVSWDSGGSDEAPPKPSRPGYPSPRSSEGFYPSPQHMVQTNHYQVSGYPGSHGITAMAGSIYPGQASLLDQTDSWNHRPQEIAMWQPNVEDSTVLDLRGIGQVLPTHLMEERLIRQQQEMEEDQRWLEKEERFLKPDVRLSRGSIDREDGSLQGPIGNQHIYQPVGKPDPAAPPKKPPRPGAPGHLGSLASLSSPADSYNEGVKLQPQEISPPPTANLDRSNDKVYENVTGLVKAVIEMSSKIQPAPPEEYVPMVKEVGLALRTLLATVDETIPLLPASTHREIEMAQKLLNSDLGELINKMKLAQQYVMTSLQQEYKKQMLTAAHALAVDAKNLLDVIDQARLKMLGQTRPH
Assay [12] concerns Fibrinogen (Alexa647-labelled). The assay can be described thus: Alexa647-fibrinogen binding to printed small molecules – biochemical, small-molecule microarray, 635/667 nm fluorescence, artefact control for SMM control-protein annotation, profiling panel (AID 1131).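 Note: z-score merges 667 nm fluorescence with per-spot signal-to-noise over triplicate slides.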 The conditions noted are these: fibrinogen-A647 binding fluorescence, higher = more signal.
The target in assay [13] is Follistatin (Homo sapiens) (UniProt P19883). As to the kind of experiment: FST protein binding to printed compounds – biochemical, small-molecule microarray, 635/667 nm fluorescence, primary screen (AID 1132). The conditions noted are these: 635 nm fluorescence, higher = more signal.
Chain of Follistatin (Homo sapiens) (P19883 whole entry, looked up): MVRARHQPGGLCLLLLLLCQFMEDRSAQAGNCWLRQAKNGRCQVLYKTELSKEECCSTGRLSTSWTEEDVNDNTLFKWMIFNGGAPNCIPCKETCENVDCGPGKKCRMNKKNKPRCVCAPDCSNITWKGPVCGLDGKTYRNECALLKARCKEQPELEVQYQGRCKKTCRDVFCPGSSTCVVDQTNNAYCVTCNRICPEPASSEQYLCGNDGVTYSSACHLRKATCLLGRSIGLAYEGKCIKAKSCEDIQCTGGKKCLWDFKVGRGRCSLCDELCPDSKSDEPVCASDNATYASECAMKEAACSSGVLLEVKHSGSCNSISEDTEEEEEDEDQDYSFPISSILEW
The target in assay [14] is Fibroblast growth factor 2 (Homo sapiens) (UniProt P09038). As to the kind of experiment: basic fibroblast growth factor binding to printed compounds – biochemical, small-molecule microarray, 635/667 nm fluorescence, primary screen (AID 1133). The conditions noted are these: FGF2, fluorescence 635/667, higher = more signal.
Chain of Fibroblast growth factor 2 (Homo sapiens) (P09038 whole entry, looked up): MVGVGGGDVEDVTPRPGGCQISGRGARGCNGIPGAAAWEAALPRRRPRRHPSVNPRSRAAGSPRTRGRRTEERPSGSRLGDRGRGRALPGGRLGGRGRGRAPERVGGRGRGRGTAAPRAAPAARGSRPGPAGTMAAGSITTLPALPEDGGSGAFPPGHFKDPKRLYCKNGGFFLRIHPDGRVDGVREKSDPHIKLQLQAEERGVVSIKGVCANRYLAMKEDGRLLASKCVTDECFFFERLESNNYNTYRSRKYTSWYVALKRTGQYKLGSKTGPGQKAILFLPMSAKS
Assay [15] in a line: JC-1 mitochondrial potential readout, lung cancer cells – cell-based, A549, JC-1 fluorescence, basal, 24 h, 100 nL, profiling panel (AID 1138).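 Note: A549 lung adenocarcinoma cells under basal conditions with no added stimulus; test concentration not given here.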 The conditions noted are these: higher = more signal.
The next assay concerns Lefty1. As to the kind of experiment: Lefty1 protein binding to printed compounds – biochemical, small-molecule microarray, 635/667 nm fluorescence, primary screen (AID 1139). The note with it: fluorescence 635/667, higher = more signal.
For assay [16], the system named is wheat germ agglutinin (Triticum aestivum), Alexa647-labelled. The assay can be described thus: Alexa647-WGA lectin binding to printed small molecules – biochemical, small-molecule microarray, 635/667 nm fluorescence, artefact control for SMM control-protein annotation, profiling panel (AID 1140).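 Note: score merges 667 nm feature emission with signal to noise over triplicate slides.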 The note with it: WGA-A647 binding, 635 nm fluorescence, higher = more signal.

For assay [17], the target named is Luciferin 4-monooxygenase (Photinus pyralis) (UniProt P08659). The assay can be described thus: inhibition of purified Photinus pyralis luciferase – biochemical, luminescence, purified enzyme, 2006 set, primary screen (AID 1141).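 Note: cell-free assay with purified firefly luciferase at 100 ng per well in PBS; test concentration not given here.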 The note with it: purified firefly luciferase, SteadyGlo luminescence, 30 min; higher = more signal, called active from +8 up or from −8 down.
Chain of Luciferin 4-monooxygenase (Photinus pyralis) (P08659 whole entry, looked up): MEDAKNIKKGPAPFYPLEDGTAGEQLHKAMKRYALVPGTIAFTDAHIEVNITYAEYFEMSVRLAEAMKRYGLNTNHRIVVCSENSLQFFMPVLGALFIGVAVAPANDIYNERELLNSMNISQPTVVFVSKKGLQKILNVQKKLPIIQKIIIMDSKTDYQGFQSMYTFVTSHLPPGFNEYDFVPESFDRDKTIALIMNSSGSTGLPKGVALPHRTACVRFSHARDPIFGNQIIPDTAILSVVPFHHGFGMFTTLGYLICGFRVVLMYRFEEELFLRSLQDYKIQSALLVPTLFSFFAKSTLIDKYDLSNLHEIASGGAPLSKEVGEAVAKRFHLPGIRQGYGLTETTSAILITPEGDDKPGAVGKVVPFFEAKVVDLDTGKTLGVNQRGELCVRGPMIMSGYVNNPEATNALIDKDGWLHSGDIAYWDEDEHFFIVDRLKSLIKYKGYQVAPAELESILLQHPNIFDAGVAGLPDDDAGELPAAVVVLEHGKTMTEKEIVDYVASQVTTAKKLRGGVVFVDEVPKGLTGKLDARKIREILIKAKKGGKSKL

Chain of Albumin (Bos taurus) (P02769 whole entry, looked up): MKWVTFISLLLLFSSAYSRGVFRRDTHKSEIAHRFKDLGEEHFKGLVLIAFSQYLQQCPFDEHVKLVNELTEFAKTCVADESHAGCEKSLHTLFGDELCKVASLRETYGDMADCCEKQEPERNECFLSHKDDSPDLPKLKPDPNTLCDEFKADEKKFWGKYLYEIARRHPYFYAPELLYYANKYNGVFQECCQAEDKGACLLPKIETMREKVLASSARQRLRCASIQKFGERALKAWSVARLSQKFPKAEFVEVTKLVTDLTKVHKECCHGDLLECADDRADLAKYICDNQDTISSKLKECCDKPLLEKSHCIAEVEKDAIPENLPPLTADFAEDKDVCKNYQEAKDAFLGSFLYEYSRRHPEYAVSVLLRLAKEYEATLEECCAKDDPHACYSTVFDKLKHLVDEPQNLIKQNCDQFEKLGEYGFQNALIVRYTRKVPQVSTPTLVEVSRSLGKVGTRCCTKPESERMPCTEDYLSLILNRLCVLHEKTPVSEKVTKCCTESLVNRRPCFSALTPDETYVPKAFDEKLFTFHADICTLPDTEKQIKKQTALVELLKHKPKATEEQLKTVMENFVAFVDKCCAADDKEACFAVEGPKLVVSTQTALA
Chain of Concanavalin-A (Canavalia ensiformis) (P02866 whole entry, looked up): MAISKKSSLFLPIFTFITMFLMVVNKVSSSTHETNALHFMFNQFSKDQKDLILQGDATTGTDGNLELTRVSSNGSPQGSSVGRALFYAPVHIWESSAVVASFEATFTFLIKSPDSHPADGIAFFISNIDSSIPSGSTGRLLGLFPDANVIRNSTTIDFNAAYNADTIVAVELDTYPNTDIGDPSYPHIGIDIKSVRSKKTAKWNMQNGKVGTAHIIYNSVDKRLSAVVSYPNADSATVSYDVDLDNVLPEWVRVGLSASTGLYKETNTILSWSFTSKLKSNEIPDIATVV

In the case of `COCCOC(=O)N1C(=O)[C@@]2(c3cc(C#CC4(O)CCCCCC4)ccc31)[C@H](C(=O)NC[C@H](O)c1ccccc1)[C@H]1C(=O)O[C@H](c3ccccc3)[C@H](c3ccccc3)N1[C@@H]2c1ccccc1OCCO`, the composite z-score in the assay with Albumin (Bos taurus) is -0.383; in [2], 0.0596; in [3], -0.0956; in assay [4], 0.668; in [5], 1.04; in assay [6], -0.0189. Also, the composite z-score with Sam68 (KHDRBS1) turned out to be 1.32; in assay [7] it was 0.405; in [8], 1.14; in assay [9], 0.67; in assay [10], 1.16; in [11], 0.714. The composite z-score in assay [12] is 0.873; in [13], 1.28; in assay [14], 1.56; in the assay on Lefty1, 1.4; in assay [16] it was 0.791. In assay [1], the composite Z-score was 1.51 (inactive). For the same molecule, the z-score in assay [15] was -0.88; in [17] it was -1.81 (inactive).

Turning to `COC(=O)c1c(CC[C@@H](CO)NC(=O)Nc2ccc(OC)cc2)oc(C(=O)Cc2ccccc2)c1C(=O)OC`, the composite z-score is 0.771 with Albumin (Bos taurus); -0.004 in assay [2]; -0.0776 in assay [3]; 0.656 in assay [4]; 0.261 in [5]; 0.21 in assay [6]. For the same molecule, the composite z-score is 0.603 in the assay on Sam68 (KHDRBS1); 0.12 in assay [7]; 0.688 in assay [8]; -0.177 in assay [9]; 0.45 in assay [10]; -0.181 in assay [11]. Besides, the composite z-score in assay [12] was found to be 0.211; in assay [13], 0.473; in assay [14], 0.434; in the assay with Lefty1, 1.08; in [16], 0.371. Besides, the composite Z-score in assay [1] was 0.466 (inactive). Moreover, the figures for the z-score in [15] and in assay [17] were 1.02 and -1.37 (inactive), respectively.

With `O=C(NC1CC1)[C@@H]1c2ccccc2C(=O)N(Cc2ccccc2C(F)(F)F)[C@H]1c1ccc(CO)cc1`, the composite z-score with Albumin (Bos taurus) was 0.289; in assay [2], 0.0194; in assay [3] it was -0.0173; in assay [4] it was 0.676; in assay [5] it was 2.26; in assay [6] it was 0.234. Also, the composite z-score in the assay with Sam68 (KHDRBS1) is 1.35; in assay [7], 0.102; in assay [8], 1.08; in assay [9] it was 0.911; in [10], 1.1; in assay [11] it was 0.829. In addition, the composite z-score in assay [12] is 0.428; in assay [13], 0.928; in assay [14] it was 0.86; with Lefty1, 0.159; in assay [16] it was 0.527. Besides, the composite Z-score in assay [1] is 2.36 (inactive). Besides, the z-score is 2.04 in assay [15] and -0.945 (inactive) in assay [17].

Regarding `COc1ccc([Si](C)(C)[C@@H]2[C@@H](CCn3cc([C@H](O)c4ccccc4)nn3)O[C@]3(C(=O)N(C)c4c(Br)cc(C)cc43)[C@H]2C)cc1`, the composite z-score in the assay with Albumin (Bos taurus) is -0.0364; in [2], -0.129; in assay [3], -0.118; in assay [4] it was -0.273; in assay [5], -0.525; in assay [6], -0.129. The composite z-score in the assay with Sam68 (KHDRBS1) was -0.849; in assay [7], -0.254; in assay [8], -0.679; in [9], 0.18; in assay [10], -0.773; in [11] it was -0.501. The composite z-score is -0.59 in [12]; 1.19 in assay [13]; 1.44 in assay [14]; -0.166 with Lefty1; 0.397 in assay [16]. In [1], the composite Z-score is 0.62 (inactive). Further, the z-score is 0.517 in [15] and -2.15 (inactive) in assay [17].

On to `O=C1O[C@@H](c2ccccc2)[C@@H](c2ccccc2)N2[C@@H](c3ccc(OCCO)cc3)[C@]3(C(=O)Nc4ccc(C#CC5(O)CCCCCC5)cc43)[C@@H](C(=O)NC[C@H](O)c3ccccc3)[C@H]12`, for which the composite z-score in the assay with Albumin (Bos taurus) was found to be 0.879; in assay [2], 0.158; in [3] it was 0.0278; in [4] it was 0.695; in assay [5], 1.56; in assay [6] it was 2.16. Besides, the composite z-score with Sam68 (KHDRBS1) stood at 1.32; in assay [7] it was 0.127; in assay [8], 1.17; in assay [9] it was 2.14; in assay [10] it was 1.08; in assay [11] it was 0.745. Further, the composite z-score in [12] came to 0.407; in assay [13], 1.23; in assay [14], 0.505; with Lefty1, 0.783; in [16], 1.09. In addition, in assay [1], the composite Z-score was -0.363 (inactive). Besides, the z-score in assay [15] was -0.482; in assay [17] it was -1.77 (inactive).
